Experimental data taken from PubChem BioAssay AID1159580 (chemical genetic matrix, 2015).
About 2,000 (36%) of roughly 5,500 compounds were called active. Not shown: some 18% with an inconclusive outcome. No stated cut-off is given here; in the data, active means normalized growth mostly below about 0.91 (no sharp cut-off); inconclusive means no clear call, values can overlap the other calls; inactive means mostly above about 0.92. The list shows a part of the results.

Experiment: chemical genetic growth profiling, strain panel (AID 1159580);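 further: tested at 20 µM; growth read once vehicle control cultures reached saturation at 30 °C; 1 = growth at the plate median or of vehicle wells; lower values mean less growth of the strain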
Settings: S. cerevisiae deletion strains, growth OD
[1] = locus YAR019C, strain CDC15, hits give low values
[2] = locus YBL105C, strain PKC1, hits give low values
[3] = locus YBR135W, strain CKS1, hits give low values
[4] = locus YBR136W, strain MEC1, hits give low values
[5] = locus YBR160W, strain CDC28, hits give low values
[6] = locus YDL017W, strain CDC7, hits give low values
[7] = locus YDL028C, strain MPS1, hits give low values
[8] = locus YDL101C, strain DUN1, hits give low values
[9] = locus YDL108W, strain KIN28, hits give low values
[10] = locus YDL132W, strain cdc53, hits give low values
[11] = locus YDL214C, strain PRR2, hits give low values
[12] = locus YDR052C, strain DBF4, hits give low values
[13] = locus YDR054C, strain cdc34, hits give low values
[14] = locus YDR226W, strain ADK1, hits give low values
[15] = locus YDR477W, strain SNF1, hits give low values
[16] = locus YER123W, strain YCK3, hits give low values
[17] = locus YER133W, strain GLC7, hits give low values
[18] = locus YFL009W, strain cdc4, hits give low values
[19] = locus YFL029C, strain CAK1, hits give low values
[20] = locus YFR003C, strain YPI1, hits give low values
[21] = locus YFR019W, strain FAB1, hits give low values
[22] = locus YFR028C, strain CDC14, hits give low values
[23] = locus YGR040W, strain KSS1, hits give low values
[24] = locus YGR052W, strain FMP48, hits give low values
[25] = locus YGR092W, strain DBF2, hits give low values
[26] = locus YHR030C, strain SLT2, hits give low values
[27] = locus YHR079C, strain IRE1, hits give low values
[28] = locus YHR082C, strain KSP1, hits give low values
[29] = locus YHR205W, strain SCH9, hits give low values
[30] = locus YIL147C, strain SLN1, hits give low values
[31] = locus YJL095W, strain BCK1, hits give low values
[32] = locus YJL128C, strain PBS2, hits give low values
[33] = locus YJL157C, strain FAR1, hits give low values
[34] = locus YJR016C, strain ILV3, hits give low values
[35] = locus YJR066W, strain TOR1 (second series), hits give low values
[36] = locus YJR066W, strain TOR1, hits give low values
[37] = locus YKL048C, strain ELM1, hits give low values
[38] = locus YKL067W, strain YNK1, hits give low values
[39] = locus YKL101W, strain HSL1, hits give low values
[40] = locus YKL193C, strain SDS22, hits give low values
[41] = locus YKL203C, strain TOR2, hits give low values
[42] = locus YLR113W, strain HOG1, hits give low values
[43] = locus YLR133W, strain CKI1, hits give low values
[44] = locus YLR403W, strain SFP1, hits give low values
[45] = locus YML070W, strain DAK1, hits give low values
[46] = locus YMR001C, strain CDC5, hits give low values
[47] = locus YMR205C, strain PFK2 (second series), hits give low values
[48] = locus YMR277W, strain FCP1, hits give low values
[49] = locus YNL006W, strain LST8, hits give low values
[50] = locus YNL020C, strain ARK1, hits give low values
[51] = locus YNL161W, strain CBK1, hits give low values
[52] = locus YNL183C, strain NPR1, hits give low values
[53] = locus YNL207W, strain RIO2, hits give low values
[54] = locus YNL222W, strain SSU72, hits give low values
[55] = locus YNL307C, strain MCK1 (second series), hits give low values
[56] = locus YOL078W, strain AVO1, hits give low values
[57] = locus YOL136C, strain PFK27, hits give low values
[58] = locus YOR061W, strain CKA2, hits give low values
[59] = locus YOR119C, strain RIO1, hits give low values
[60] = locus YOR231W, strain MKK1, hits give low values
[61] = locus YOR329C, strain SCD5, hits give low values
[62] = locus YPL031C, strain PHO85, hits give low values
[63] = locus YPL153C, strain RAD53, hits give low values
[64] = locus YPL204W, strain HRR25, hits give low values
[65] = locus YPL209C, strain IPL1, hits give low values
[66] = locus YPL256C, strain CLN2, hits give low values
[67] = locus YPR025C, strain CCL1, hits give low values
[68] = locus YPR106W, strain ISR1, hits give low values
[69] = locus YPR111W, strain DBF20, hits give low values
[70] = strain NNK1, hits give low values
[71] = strain TSCII, hits give low values

Measured: normalized growth

CNC(=O)n1nc(C)c(Cc2csc3ccc(Cl)cc23)c1C
inactive: [1] 0.995 | [2] 0.998 | [3] 0.984 | [4] 0.997 | [5] 0.991 | [6] 0.994 | [7] 0.997 | [8] 1.01 | [9] 0.993 | [10] 1 | [11] 0.943 | [12] 1 | [13] 0.99 | [14] 0.99 | [15] 0.976 | [16] 0.906 | [17] 0.959 | [18] 0.999 | [19] 0.993 | [20] 0.993 | [21] 0.928 | [22] 0.978 | [23] 0.95 | [24] 0.989 | [25] 0.949 | [26] 0.935 | [27] 0.893 | [28] 0.936 | [29] 0.921 | [30] 0.993 | [31] 0.94 | [32] 0.934 | [33] 0.961 | [34] 0.994 | [35] 0.931 | [36] 1.02 | [37] 0.983 | [38] 0.91 | [39] 0.951 | [40] 0.991 | [41] 0.996 | [42] 0.902 | [43] 0.937 | [44] 0.942 | [45] 0.917 | [46] 0.988 | [47] 0.933 | [48] 0.988 | [49] 0.988 | [50] 0.934 | [51] 0.993 | [52] 0.896 | [53] 0.993 | [54] 0.992 | [55] 0.925 | [56] 0.991 | [57] 0.926 | [58] 0.957 | [59] 1.03 | [60] 0.894 | [61] 0.997 | [62] 0.966 | [63] 0.936 | [64] 0.926 | [65] 0.993 | [67] 0.998 | [68] 0.999 | [69] 0.979 | [70] 0.991 | [71] 0.989
active: [66] 0.855

COc1ccc(C(=O)NCc2csc3ccc(Cl)cc23)cc1OC
inactive: [1] 0.971 | [2] 0.97 | [3] 0.985 | [4] 0.975 | [5] 0.975 | [6] 0.982 | [7] 0.986 | [8] 0.973 | [9] 0.981 | [10] 0.979 | [11] 0.986 | [12] 0.971 | [13] 0.955 | [14] 0.975 | [15] 0.982 | [16] 0.977 | [17] 0.978 | [18] 0.97 | [19] 0.974 | [20] 0.977 | [21] 1 | [22] 0.977 | [23] 0.994 | [24] 1.05 | [25] 0.981 | [26] 1.03 | [27] 1.01 | [28] 1.05 | [29] 0.972 | [30] 0.975 | [31] 1.05 | [32] 0.92 | [33] 0.988 | [34] 0.975 | [35] 1.01 | [36] 1.07 | [37] 0.98 | [38] 0.987 | [39] 0.994 | [40] 0.977 | [41] 1.05 | [42] 0.92 | [43] 0.976 | [44] 0.994 | [45] 0.983 | [46] 0.979 | [47] 0.986 | [48] 0.973 | [49] 0.983 | [50] 0.985 | [51] 0.975 | [52] 0.999 | [53] 0.962 | [54] 0.972 | [55] 0.972 | [56] 0.977 | [57] 0.98 | [58] 1 | [59] 1.05 | [60] 0.983 | [61] 0.975 | [62] 0.994 | [63] 0.995 | [64] 0.974 | [65] 0.972 | [66] 0.947 | [67] 0.976 | [68] 0.966 | [69] 0.954 | [70] 0.97 | [71] 0.984

NNC(=O)c1csc(Cc2c(Cl)sc3ccc(Cl)cc23)n1
inactive: [1] 0.979 | [2] 0.983 | [3] 1 | [4] 0.993 | [5] 0.996 | [6] 0.985 | [7] 0.996 | [8] 0.985 | [9] 1 | [10] 0.975 | [11] 1.02 | [12] 0.986 | [13] 0.968 | [14] 0.996 | [15] 0.979 | [16] 1.01 | [17] 0.979 | [18] 0.991 | [19] 0.971 | [20] 0.994 | [21] 0.992 | [22] 0.994 | [23] 0.988 | [24] 1.11 | [25] 0.969 | [26] 1 | [27] 0.977 | [28] 1.04 | [29] 1.01 | [30] 0.99 | [31] 0.994 | [32] 0.998 | [33] 0.994 | [34] 0.981 | [35] 0.983 | [36] 1.05 | [37] 1 | [38] 1 | [39] 1.02 | [40] 0.983 | [41] 1.04 | [42] 1.07 | [43] 1 | [44] 0.978 | [45] 1.01 | [46] 0.989 | [47] 1.01 | [48] 0.981 | [49] 0.998 | [50] 0.999 | [51] 0.983 | [52] 1.03 | [53] 0.983 | [54] 0.986 | [55] 1.01 | [56] 0.976 | [57] 1 | [58] 1.01 | [59] 1.07 | [60] 0.986 | [61] 0.99 | [62] 0.984 | [63] 0.974 | [64] 0.971 | [65] 0.984 | [66] 1.03 | [67] 0.995 | [68] 0.998 | [69] 0.992 | [70] 0.984 | [71] 0.982
